“And” between values parts separate entries of the source, which are not always exact repeats. Equal entries are not always repeated. Records with an inconclusive call do not appear. Some compounds were tested as several samples or in several runs, with calls that do not always agree. The source made the active and inactive calls. Unless noted, the call rests on the fitted dose curve; in most records, active means well fitted curve in the direction sought with a large enough effect; inconclusive means small, poorly fitted or top-dose-only effect, or another doubt; inactive means no such curve, though single readings can be large; an effect the other way counts as inactive or inconclusive. Some results are limits rather than exact numbers.

The values that follow come from PubChem BioAssay (NCATS).

Assay [1] can be described thus: AP1 Signaling Pathway (AID 357; active means well fitted curve in either direction with a large enough effect, not every such curve was filed as active;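 further: ME-180 reporter cells stimulated with EGF at its EC50 level; on the % scale 0 is the no-effect control and ±100 the full control effect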). The settings on record: ME-180 AP-1-bla reporter, EGF-induced, beta-lactamase ratio, 5 h; at 17.2 µM (top of the series). Put shortly: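 Titration-series screen for positive or negative modulators of EC50 EGF-induced signaling in ME-180 cells carrying an AP-1-driven beta-lactamase reporter. After 5 hours at 37 degrees Celsius, CCF4 460nm/530nm emission ratio gave %Activity; AC50 values derived.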

The target of assay [2] is Cytochrome P450 1A2 (Homo sapiens) (UniProt P05177). Put plainly: p450-cyp1a2 (AID 410; calls by dose curve; further: potency means the concentration at half of the fitted maximal effect). The settings on record: recombinant CYP1A2, luciferin-ME demethylation, luminescence; series mostly up to 57 µM. Put shortly:
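Read-out is luminescence from luciferin produced by CYP1A2 demethylation of Luciferin-ME (100uM, at Km). Detection reagent stopped the 60 min NADPH-dependent reaction; signals were normalized to 57 uM furafylline.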

The nature of assay [3]: Stat Signaling Pathway (AID 446; active means well fitted curve in either direction with a large enough effect, not every such curve was filed as active;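 further: ME-180 cervical cancer cells given 40 pM IL-6 alongside compound; SIE-controlled beta-lactamase reporter measured as 460/530 nm FRET emission ratio; on the % scale 0 is the no-effect control and ±100 the full control effect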). The settings on record: ME-180 (cervical carcinoma) SIE beta-lactamase reporter, IL-6 stimulated, 5 h; at 17.2 µM (top of the series). The gist of the method:
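FRET read-out (405 nm excitation, 460/530 nm emission) of a beta-lactamase reporter under a STAT-inducible element in ME-180 cervical carcinoma cells. Cells with compound receive 40 pM IL-6 for 5 h. Values are normalised to AC90 stimulation and AC90 JAK-inhibitor controls.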

In assay [4] the target is Glucocorticoid receptor (Homo sapiens) (UniProt P04150). Briefly: GR-GFP Redistribution (AID 450;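 active means compounds whose dose series gives a full or clear partial fitted curve of increased nuclear translocation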; further: potency means the concentration at half of the fitted maximal effect). The settings on record: U2OS GR-GFP nuclear translocation, laser cytometry, 2 h.
Chain of Glucocorticoid receptor (Homo sapiens) (P04150 whole entry, looked up, the tested form may be a part): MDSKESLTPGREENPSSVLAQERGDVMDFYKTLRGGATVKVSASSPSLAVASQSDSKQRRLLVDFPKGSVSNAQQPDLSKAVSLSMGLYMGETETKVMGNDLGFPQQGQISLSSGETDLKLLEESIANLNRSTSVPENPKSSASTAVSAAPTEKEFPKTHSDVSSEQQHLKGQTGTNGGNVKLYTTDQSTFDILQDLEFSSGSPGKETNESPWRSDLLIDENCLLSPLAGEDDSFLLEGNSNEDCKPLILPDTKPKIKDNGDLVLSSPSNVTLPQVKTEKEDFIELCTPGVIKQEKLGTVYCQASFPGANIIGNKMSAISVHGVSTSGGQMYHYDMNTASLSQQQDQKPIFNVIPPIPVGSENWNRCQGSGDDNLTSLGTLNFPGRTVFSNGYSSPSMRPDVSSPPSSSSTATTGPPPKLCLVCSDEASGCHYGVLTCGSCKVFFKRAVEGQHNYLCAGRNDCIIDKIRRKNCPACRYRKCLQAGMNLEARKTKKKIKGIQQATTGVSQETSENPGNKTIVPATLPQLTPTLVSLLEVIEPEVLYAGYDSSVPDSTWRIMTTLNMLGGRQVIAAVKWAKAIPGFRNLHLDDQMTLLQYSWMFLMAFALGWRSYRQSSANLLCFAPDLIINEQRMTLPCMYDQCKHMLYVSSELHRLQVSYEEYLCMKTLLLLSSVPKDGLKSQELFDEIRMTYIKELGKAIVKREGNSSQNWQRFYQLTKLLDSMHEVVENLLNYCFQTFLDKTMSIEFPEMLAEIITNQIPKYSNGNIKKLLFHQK
The target is the same in assay [5]. Put plainly: GR-EFC Redistribution (AID 451; calls by dose curve; further: potency means the concentration at half of the fitted maximal effect). The settings on record: CHO-K1 GR-EFC translocation, beta-gal luminescence, 2 h. Put shortly: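 Translocation of GR-ED fusion to nuclear EA restores b-gal, read by luminescence after 1 h room-temperature detection. Engineered CHO-K1 biosensor cells, 1,000/well, exposed 2 h at 37 C to titrations up to 46 uM final.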

Assay [6] deals with Mitogen-activated protein kinase 10 (Mus musculus) (UniProt Q61831). Briefly: JNK3 AlphaScreen Assay (AID 530; active means well fitted curve in either direction with a large enough effect, not every such curve was filed as active;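 further: kinase came from lysate of stimulated human HepG2 cells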; further: potency means the concentration at half of the fitted maximal effect;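 on activity change, negative = inhibition: signal reports phosphorylation of biotinylated GST-cJun 1-79 at Ser73 with 10 µM ATP; on the % scale 0 is the no-effect control and ±100 the full control effect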). The settings on record: JNK3 lysate, c-Jun phosphorylation; series mostly up to 57.1 µM. The gist of the method: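 Kinase buffer: 20 mM Tris-HCl pH 7.6, 10 mM MgCl2, 1 mM DTT, 0.1 mM Na3VO4, 0.01% Tween-20; ATP 10 uM. Substrate biotin-GST-cJun(1-79), enzyme from activated HepG2 lysates. Detection by Ser73 phospho-antibody AlphaScreen.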
In general terms: Alpha assays give light when donor and acceptor beads are brought close together.

For assay [7], the target named is Cytochrome P450 2C9 (Homo sapiens) (UniProt P11712). Briefly: qHTS Assay for Inhibitors and Substrates of Cytochrome P450 2C9 (AID 883). Further: on the % scale 0 is the no-effect control and ±100 the full control effect; nearly all actives have a fitted effect of over 60% in size. The settings on record: recombinant CYP2C9, luciferin-H luminescence, 60 min; series mostly up to 57.1 µM. Put shortly: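 Inhibition of CYP2C9 is scored as loss of luminescence, with 57uM sulphaphenazole defining 100% inhibition. Substrate Luciferin-H is used at 100uM, equal to its KM; enzyme at 10nM in 25mM KPO4, 60 min at 37C with NADPH regeneration.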
Chain of Cytochrome P450 2C9 (Homo sapiens) (P11712 whole entry, looked up): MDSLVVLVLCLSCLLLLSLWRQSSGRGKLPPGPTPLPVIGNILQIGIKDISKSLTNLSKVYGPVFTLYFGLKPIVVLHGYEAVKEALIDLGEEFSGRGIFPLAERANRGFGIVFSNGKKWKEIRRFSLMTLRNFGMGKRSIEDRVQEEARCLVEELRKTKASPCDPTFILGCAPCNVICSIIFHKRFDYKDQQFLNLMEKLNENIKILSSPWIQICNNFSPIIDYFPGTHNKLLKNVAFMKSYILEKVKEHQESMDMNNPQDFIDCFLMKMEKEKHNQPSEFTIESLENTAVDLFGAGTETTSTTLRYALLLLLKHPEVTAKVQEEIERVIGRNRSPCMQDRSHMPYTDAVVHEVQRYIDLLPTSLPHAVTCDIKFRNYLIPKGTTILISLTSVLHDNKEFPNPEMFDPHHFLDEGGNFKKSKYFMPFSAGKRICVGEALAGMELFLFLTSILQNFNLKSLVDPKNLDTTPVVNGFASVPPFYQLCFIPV
A general note: qHTS replaces the single test concentration by a dilution series.

Assay [8] deals with Cytochrome P450 3A4 (Homo sapiens) (UniProt P08684). Briefly: qHTS Assay for Activators of Cytochrome P450 3A4 (AID 885). Further: nearly all actives have a fitted effect of over 65% in size. The settings on record: recombinant CYP3A4, Luciferin-PPXE luminescence, 60 min; series mostly up to 57.1 µM. The gist of the method:
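Luminescent readout of luciferin formed from 25 uM Luciferin-PPXE (KM level) by 20 nM CYP3A4 in 200 mM KPO4, with 60 min NADPH-driven reaction at room temperature after 10 min compound exposure. Ketoconazole (57 uM) defined 100% inhibition.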

For assay [9], the target named is Cytochrome P450 2D6 (Homo sapiens) (UniProt P10635). Briefly: qHTS Assay for Inhibitors and Substrates of Cytochrome P450 2D6 (AID 891). Further: potency means the concentration at half of the fitted maximal effect; nearly all actives have a fitted effect of over 60% in size. The settings on record: recombinant CYP2D6, luciferin-ME EGE luminescence; series mostly up to 57.1 µM. The gist of the method: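 Luminescent read-out of luciferin formed by 5 nM human CYP2D6 demethylating 30 uM Luciferin-ME EGE (Km level) over 60 min at room temperature after NADPH regeneration addition. Data normalized to full inhibition by 1.43 uM quinidine.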
Chain of Cytochrome P450 2D6 (Homo sapiens) (P10635 whole entry, looked up): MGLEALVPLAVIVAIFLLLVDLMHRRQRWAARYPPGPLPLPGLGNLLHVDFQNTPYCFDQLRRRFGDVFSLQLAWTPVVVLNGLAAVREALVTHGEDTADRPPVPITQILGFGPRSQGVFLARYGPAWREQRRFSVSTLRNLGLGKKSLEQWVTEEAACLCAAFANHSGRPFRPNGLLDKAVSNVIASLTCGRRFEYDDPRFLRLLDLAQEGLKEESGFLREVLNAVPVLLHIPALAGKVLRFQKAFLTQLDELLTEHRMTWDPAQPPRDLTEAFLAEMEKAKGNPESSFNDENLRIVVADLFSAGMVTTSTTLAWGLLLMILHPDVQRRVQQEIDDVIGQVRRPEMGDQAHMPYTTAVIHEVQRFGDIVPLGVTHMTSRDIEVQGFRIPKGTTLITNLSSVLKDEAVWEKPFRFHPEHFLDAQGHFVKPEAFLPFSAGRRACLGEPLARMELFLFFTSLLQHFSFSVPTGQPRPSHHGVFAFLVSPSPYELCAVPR

The target in assay [10] is Cytochrome P450 2C19 (Homo sapiens) (UniProt P33261). Put plainly: qHTS Assay for Inhibitors and Substrates of Cytochrome P450 2C19 (AID 899). Further: potency means the concentration at half of the fitted maximal effect; nearly all actives have a fitted effect of over 60% in size. The settings on record: recombinant CYP2C19, luciferin-H EGE luminescence; series mostly up to 57.1 µM. The gist of the method: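 5nM enzyme + 10uM Luciferin-H EGE (=KM), 50mM KPO4; cpd pin-transferred, 10 min 37C; NADPH regen, 60 min 37C; stopped w/ luciferin detection reagent, 20 min; luminescence. Normalized to 57uM ketoconazole (AC100).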
Chain of Cytochrome P450 2C19 (Homo sapiens) (P33261 whole entry, looked up): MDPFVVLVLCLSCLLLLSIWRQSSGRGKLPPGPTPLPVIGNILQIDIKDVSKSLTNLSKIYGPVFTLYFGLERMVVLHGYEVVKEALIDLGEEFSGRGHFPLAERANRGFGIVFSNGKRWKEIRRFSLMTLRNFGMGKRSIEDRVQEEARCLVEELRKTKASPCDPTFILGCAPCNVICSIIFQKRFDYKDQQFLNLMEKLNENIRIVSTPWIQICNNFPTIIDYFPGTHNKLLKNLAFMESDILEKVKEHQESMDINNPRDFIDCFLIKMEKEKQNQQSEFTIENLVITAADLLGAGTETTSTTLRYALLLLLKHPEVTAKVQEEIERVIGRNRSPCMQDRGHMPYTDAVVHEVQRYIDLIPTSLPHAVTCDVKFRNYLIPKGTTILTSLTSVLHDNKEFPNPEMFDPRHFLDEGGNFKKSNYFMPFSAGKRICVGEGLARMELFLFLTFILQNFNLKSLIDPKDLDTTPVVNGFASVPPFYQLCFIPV

Assay [11] can be described thus: qHTS Assay for Lipid Storage Modulators (AID 1519; calls by dose curve). The settings on record: Drosophila S3 cells, BODIPY lipid droplet/cell ratio, laser cytometry, cells loaded with oleic acid. The gist of the method:
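Cells seeded at 5,000 per well were treated with compounds over a concentration series and loaded with oleic acid (400 uM, as added). Lipid droplet fluorescence (488 nm excitation, 500-530 nm channel) was read by laser-scanning cytometry and normalized to 20 uM Triacsin C.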

Assay [12] deals with DNA dC->dU-editing enzyme APOBEC-3G (Homo sapiens) (UniProt Q9HC16). Briefly: qHTS for inhibitors of Vif-A3G interactions: Validation (AID 588379). Further: 0% is about no effect. The settings on record: Vif-A3G protein interaction assay; series mostly up to 46.1 µM. The gist of the method:
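Yellow fluorescence (Ex 488, Em 500-530) of Vif-coexpressing HeLa A3G-eYFP cells, scanned by Acumen cytometer, reports blocked A3G degradation. Cells plated at 700/well overnight at 37 deg C before compound addition, then a further overnight compound incubation at 37 deg C.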

Assay [13] deals with Zika virus NS2B-NS3 protease. Put plainly: Primary screen GU AMC qHTS for Zika virus inhibitors (AID 1347154).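 Further: 0% = no-inhibitor control and -100% = no-enzyme control; nearly all actives have a fitted effect of over 70% in size.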 The settings on record: Zika NS2B-NS3 unlinked protease, AMC fluorogenic substrate; series mostly up to 54.1 µM. The gist of the method: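 Fluorogenic AMC-substrate cleavage by noncovalent NS2B-NS3 protease complex (25 nM, pH 8.0 Tris buffer with Tween 20) followed for 15 minutes at room temperature (~20% conversion). Percent inhibition from ex340/em450 signal change, fitted by 4-parameter Hill equation.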

Assay [14] can be described thus: Primary qHTS for small molecule stabilizers of the endoplasmic reticulum resident proteome: Secreted ER Calcium Modulated Protein (SERCaMP) assay (AID 1508630). Further: on the % scale 0 is the no-effect control and ±100 the full control effect. The settings on record: SH-SY5Y GLuc-SERCaMP (Gaussia luciferase released on ER calcium loss) secretion, thapsigargin, luminescence; series mostly up to 38.4 µM. Put shortly: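 The SH-SY5Y reporter protocol was run at 3 concentrations up to 38.3 uM (primary) or 11 concentrations (follow-up): 16 h compound, 100 nM thapsigargin for 4 h, then extracellular luciferase luminescence.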

Chain of Cytochrome P450 1A2 (Homo sapiens) (P05177 whole entry, looked up): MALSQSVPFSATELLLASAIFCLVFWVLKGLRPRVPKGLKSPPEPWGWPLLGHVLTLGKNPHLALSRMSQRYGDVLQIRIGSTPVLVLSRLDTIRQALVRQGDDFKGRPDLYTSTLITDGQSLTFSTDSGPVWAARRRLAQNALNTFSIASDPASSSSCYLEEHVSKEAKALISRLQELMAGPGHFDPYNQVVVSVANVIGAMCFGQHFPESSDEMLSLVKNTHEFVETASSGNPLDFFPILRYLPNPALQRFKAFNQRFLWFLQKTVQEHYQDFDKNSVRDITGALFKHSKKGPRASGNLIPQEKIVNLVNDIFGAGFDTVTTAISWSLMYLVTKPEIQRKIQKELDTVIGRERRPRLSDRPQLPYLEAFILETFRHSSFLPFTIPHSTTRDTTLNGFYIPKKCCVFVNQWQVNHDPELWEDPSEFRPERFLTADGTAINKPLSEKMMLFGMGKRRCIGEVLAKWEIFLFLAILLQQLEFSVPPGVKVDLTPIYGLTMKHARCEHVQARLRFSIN
Chain of DNA dC->dU-editing enzyme APOBEC-3G (Homo sapiens) (Q9HC16 whole entry, looked up): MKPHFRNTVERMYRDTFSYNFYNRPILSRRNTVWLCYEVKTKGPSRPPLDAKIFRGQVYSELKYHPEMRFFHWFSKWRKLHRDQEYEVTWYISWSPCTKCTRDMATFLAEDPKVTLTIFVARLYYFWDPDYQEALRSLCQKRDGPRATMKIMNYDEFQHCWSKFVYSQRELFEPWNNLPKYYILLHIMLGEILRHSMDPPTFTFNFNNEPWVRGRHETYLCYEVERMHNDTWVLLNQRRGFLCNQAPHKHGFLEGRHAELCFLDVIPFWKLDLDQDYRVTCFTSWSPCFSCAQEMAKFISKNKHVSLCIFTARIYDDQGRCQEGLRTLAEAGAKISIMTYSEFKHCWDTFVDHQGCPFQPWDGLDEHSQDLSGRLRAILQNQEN
Chain of Cytochrome P450 3A4 (Homo sapiens) (P08684 whole entry, looked up): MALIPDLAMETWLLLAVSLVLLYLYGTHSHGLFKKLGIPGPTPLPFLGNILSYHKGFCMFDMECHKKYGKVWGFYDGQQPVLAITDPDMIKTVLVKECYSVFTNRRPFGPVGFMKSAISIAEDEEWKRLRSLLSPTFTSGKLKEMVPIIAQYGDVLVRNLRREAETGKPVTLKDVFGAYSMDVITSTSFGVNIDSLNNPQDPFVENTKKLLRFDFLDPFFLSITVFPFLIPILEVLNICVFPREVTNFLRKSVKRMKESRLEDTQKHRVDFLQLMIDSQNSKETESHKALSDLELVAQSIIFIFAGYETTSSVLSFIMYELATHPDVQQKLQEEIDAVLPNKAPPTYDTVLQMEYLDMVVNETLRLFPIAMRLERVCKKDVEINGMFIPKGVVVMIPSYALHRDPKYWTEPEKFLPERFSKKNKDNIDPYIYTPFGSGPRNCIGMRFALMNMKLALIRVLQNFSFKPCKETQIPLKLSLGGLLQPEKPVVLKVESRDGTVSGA

With `CO[C@@]12C[C@@H](COC(=O)c3cncc(Br)c3)CN(C)[C@H]1Cc1cn(C)c3cccc2c13`, the activity change, negative = inhibition in assay [1] was -12% (inactive); in [11] (at 25.7 µM (top of the series)), -0.393% (inactive). For the same molecule, the Potency in [2] is 5.01 µM (active) and 15.8 µM (active) and 39.8 µM (active); in assay [4], > 20.6 µM (inactive) and > 46 µM (inactive); in assay [5], > 20.6 µM (inactive) and > 46 µM (inactive); in assay [6] it was “inactive and 3.16 µM (active)”; in assay [9] it was 39.8 nM (active) and 2.5 nM (active) and 20 nM (active); in [10], 6.31 µM (active). Besides, in assay [3], the activity, negative = inhibition was -10.5% (inactive). In addition, the Potency result in assay [7], in assay [8], in assay [12], in assay [13] and in [14] was “inactive” in each case. Further, the max response in [11] (measured here: cell count channel max response) was -7.54%; in assay [11] (measured here: lipid channel max response), -4.61%.
